# Bioassay records as filed in PubChem.
# Most compounds without a hit are left out; they make up all but 18% or so of the library.
# TGFb SMAD3 inh – inhibitors of TGF-b signaling. HepG2 CAGA-GFP TGF-b/SMAD3 reporter, GFP fluorescence, 18 h; TGF-beta stimulated, 500 pg/mL final. Potency, µM (series often up to 46.1 µM), inactives show at the top dose activity, negative = inhibition, most hits filed as inhibitors. actives 1.2% (n = 410,000). AID 588855; further: potency means the concentration at half of the fitted maximal effect; on the % scale 0 is the no-effect control and ±100 the full control effect; nearly all actives have a fitted effect of over 65% in size
#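 HEPG2 CAGA-GFP, 1000 cells/well; 2 h settle, 37 C; cpd via pin tool; TGF-b 500 pg/mL final; 18 h, 37 C; GFP imaging ex488/em500-530; %Activity normalised to -TGF-b and +DMSO controls; CRC fit, curve class.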
# TDP1 block – TDP1 (human) enzyme inhibition. Q9NUW8. recombinant TDP1, AlphaScreen DNA substrate cleavage. Potency, µM (doses to about 130 µM), without a hit: top-dose activity change, negative = inhibition, usual class: inhibitors. actives 0.28% (n = 350,000). AID 485290; further: potency means the concentration at half of the fitted maximal effect; on the % scale 0 is the no-effect control and ±100 the full control effect; nearly all actives have a fitted effect of over 40% in size
# Target sequence (Q9NUW8 whole entry, looked up): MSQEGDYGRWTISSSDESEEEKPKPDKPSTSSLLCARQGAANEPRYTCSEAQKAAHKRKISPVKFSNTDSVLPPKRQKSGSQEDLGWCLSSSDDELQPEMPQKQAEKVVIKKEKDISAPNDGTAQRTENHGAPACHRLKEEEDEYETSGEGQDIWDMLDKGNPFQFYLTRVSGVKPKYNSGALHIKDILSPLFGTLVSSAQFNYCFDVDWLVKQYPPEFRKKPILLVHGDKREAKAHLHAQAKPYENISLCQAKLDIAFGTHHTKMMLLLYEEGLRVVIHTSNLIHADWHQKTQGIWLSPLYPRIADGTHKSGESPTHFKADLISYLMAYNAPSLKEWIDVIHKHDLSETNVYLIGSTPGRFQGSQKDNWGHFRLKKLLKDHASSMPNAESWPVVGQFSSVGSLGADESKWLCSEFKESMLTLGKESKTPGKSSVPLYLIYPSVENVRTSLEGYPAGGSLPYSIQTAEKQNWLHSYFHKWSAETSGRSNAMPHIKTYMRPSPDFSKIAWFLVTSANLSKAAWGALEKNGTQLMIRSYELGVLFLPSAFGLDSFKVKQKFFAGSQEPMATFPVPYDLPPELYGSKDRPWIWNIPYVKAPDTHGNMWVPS
#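 Tdp1 1 nM final; 15 min RT w/ cpd; substrate 15 nM, 5 min; beads 10 ug/ml, 10 min; AlphaScreen read. Neg ctrl: no enzyme.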
# IL-1B inflam inh – blocks inflammasome-driven IL-1 beta release; actives 4.7% (n = 360,000); AID 743279; activity change, % at 57.5 µM; THP-1 LPS/ATP IL-1B secretion, AlphaLISA, 16 h; stronger effect = lower value; in the data active means activity change below about -50%; inconclusive means mostly about -30% to -49%; further: on the % scale 0 is the no-effect control and ±100 the full control effect
#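 Secreted IL-1B measured by AlphaLISA bead assay after 16 h compound exposure of THP-1 cells; compounds (final up to 57.5 uM) added 1 h before LPS (250 ng/mL) and ATP (1.25 mM) stimulation; lower signal means less secretion.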
# HepG2 viability – counter-screen for TGF-b inhibitors: cytotoxicity in HepG2 cells. HepG2 CAGA-GFP viability, ATP luminescence, 18 h. Potency, µM (highest dose often 46.1 µM), for the others: at the top dose activity change, negative = cytotoxicity, actives largely listed as cytotoxic. actives 0.76% (n = 410,000). AID 588856; further: potency means the concentration at half of the fitted maximal effect
#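 CellTiter-Glo luminescence gave cytotoxicity after 18 hours at 37 degrees C. The cells were HepG2 CAGA-GFP in 1% FBS DMEM, stimulated with 500 pg/mL TGF-beta after compound addition. %Activity was normalised to no-cell wells (complete cell-killing) and DMSO (no toxicity), and curves were fitted and classified.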
# TDP1 cell noCPT – qHTS for Inhibitors of human tyrosyl-DNA phosphodiesterase 1 (TDP1): qHTS in cells in absence of CPT. DT40 Tdp1-/- hTDP1 cells, no CPT, ATP luminescence, 48 h. Potency, µM (highest dose often 46.2 µM), inactives show at the top dose activity change, negative = growth inhibition, usual class: inhibitors. actives 15% (n = 420,000); further: potency means the concentration at half of the fitted maximal effect; on the % scale 0 is the no-effect control and ±100 the full control effect; nearly all actives have a fitted effect of over 55% in size
#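 Growth of hTDP1-complemented DT40 Tdp1-knockout cells is measured by ATP luminescence after at least 48 hr compound exposure at 37 °C, with DMSO substituting for the 20 nM CPT used in the parallel screen.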
# DT40 TDP1 CPT – growth inhibition of DT40 Tdp1-/-;hTDP1 cells with camptothecin (screen for TDP1 inhibitors) | chicken DT40 Tdp1-/-;hTDP1 cells + 20 nM CPT, ATP luminescence, 48 h | Potency, µM (highest dose often 46.2 µM), for inactives: at the top dose activity change, negative = growth inhibition, usual class: inhibitors | actives 12% (n = 420,000); further: potency means the concentration at half of the fitted maximal effect; on the % scale 0 is the no-effect control and ±100 the full control effect; nearly all actives have a fitted effect of over 55% in size
#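 Chicken DT40 Tdp1-/- cells stably complemented with human TDP1 were seeded at 400 cells/well in medium containing 20 nM camptothecin, exposed to pin-transferred compounds, and grown at 37 °C for at least 48 hr. Viability was read as ATP luminescence.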
# * marks the source's active call; other numbers are inactive results; ? = inconclusive; . = no result given; [ ] = dose if it differs, or a comment. Unless noted, the call rests on the fitted dose curve; in most records, active means well fitted curve in the direction sought with a large enough effect; inconclusive means small, poorly fitted or top-dose-only effect, or another doubt; inactive means no such curve, though single readings can be large; an effect the other way counts as inactive or inconclusive.
SMILES,TGFb SMAD3 inh,TDP1 block,IL-1B inflam inh,HepG2 viability,TDP1 cell noCPT,DT40 TDP1 CPT
COc1ccc(/C=N/NC(=O)c2ccc(COCC(F)(F)C(F)F)cc2)cc1,3.0%,2.6%,-11.8,-0.1%,-2.1%,6.4%
NC(=O)c1ccccc1NC(=O)CSc1cn[nH]n1,-2.0%,-0.5%,26.2,8.8%,-0.3%,-18.4%
O=C1COc2ccc(C(=O)CSc3nnc(NCc4ccccc4)s3)cc2N1,-17.9%,.,-20.7,-11.5%,13µM*,?
CC1(C)Cc2c(c(N3CCOCC3)nc3sc(C(N)=O)c(N)c23)CO1,-11.3%,8.4%,-15.0,23.4%,?,8.5%
CS(=O)(=O)c1ccc(-c2ccc3c(c2)CC(CNC(=O)C2(N4CCOCC4)CCCCC2)O3)cc1 (configuration not stated),.,.,.,.,16.4µM*,-13.2%[9.04 µM]
Cc1ccc(NC2CCCN(C(=O)c3ccc(C)c(N4CCNC4=O)c3)C2)cc1C (configuration not stated),-3.0%,6.0%,-1.2,3.7%,-16.3%,-4.2%
CC(=O)c1c(C)[nH]c(C(=O)COC(=O)C2(C)CC2(Cl)Cl)c1C (configuration not stated),-11.5%,1.6%,0.0,-12.5%,20.6µM*,18.4µM*
CC(=O)Oc1ccc(C2=Cc3ccc(OC(C)=O)cc3OC2C)cc1 (configuration not stated),-3.1%,.,9.2,2.9%,11.6µM*,18.4µM*
Cc1cc(C)nc(NC(=S)Nc2cccc(Cl)c2Cl)c1,?,2.6%,0.0,-4.4%,-23.4%,-16.4%
FC(F)(F)c1cc(CO[C@H]2CCCN[C@H]2c2ccccc2)cc(C(F)(F)F)c1,.,-12.3%[56.1 µM],.,.,13.3µM*,10.6µM*
COC(=O)[C@@H]1C[C@H](NC(=O)c2cc(C(F)(F)F)ccc2Cl)CN1Cc1cccc(O)c1,.,.,.,.,-12.3%,2.3%[9.04 µM]
COc1cc(NC(=O)c2cccs2)ccc1NC(=O)Cc1ccccc1,5.7%,4.1%[56.1 µM],-16.7,-0.5%,-4.9%,0.1%
COc1cc(-c2cc3n(C)c(C)c(CCC(=O)O)c(=O)n3n2)cc(OC)c1OC,-14.2%,2.3%,.,6.1%,1.4%,12.0%
CC(=O)Nc1ccc(S(=O)(=O)N2CCCN(S(=O)(=O)c3ccc4c(c3)OCCO4)CC2)cc1,.,2.1%,.,.,.,.
COc1ccc(-c2nc3cnccn3c2Nc2ccc(C)cc2)cc1,?,5.4%,89.1,-2.0%,14.6µM*,14.6µM*
CN1CCN(CCCNc2nc3ccccc3c3nc(-c4ccccc4)nn23)CC1,20.6%,.,-7.4,15.3%,13µM*,?
Cc1c(NN=C(C#N)C#N)c(=O)n(-c2ccccc2)n1C,6.0%,2.5%,-60.8*,5.6%,?,-84.8%
COc1ccc(N2CCN(C(=O)CCNS(=O)(=O)c3ccc(Br)s3)CC2)cc1,-5.6%,6.8%,-2.7,-6.9%,?,13µM*
CCCCN(C)CCNC(=O)c1ccc2c(c1)NC(=O)CN2,-12.5%,5.2%,.,0.6%,?,?
CCN(Cc1ccccc1)C(=O)Cn1c(=O)n(-c2ccc(Cl)cc2)c(=O)c2c(C)c(C(=O)N(C)C)sc21,?,2.5%,.,-0.7%,?,-11.6%
COc1ccc(C)cc1S(=O)(=O)N(CC(=O)Nc1ccc2c(c1)OCCO2)Cc1ccccc1,-5.5%,6.6%,-6.7,-7.9%,?,10µM*
CNC(=O)NC(=O)C(c1ccccc1)N(C)CC1COc2ccccc2O1 (configuration not stated),23.9%,0.9%,-1.2,6.7%,?,-21.5%
COc1cc2nc(NCCCN3CCN(C)CC3)n3nc(-c4ccccc4)nc3c2cc1OC,?,.,-110.2*,-82.7%,?,?
CC[C@H](C)[C@H](NC(=O)[C@H](CCC(=O)O)NC(=O)[C@H](CC(N)=O)NC(=O)[C@@H](N)[C@@H](C)O)C(=O)N[C@H](C(=O)N[C@@H](CCC(=O)O)C(=O)N[C@@H](CCC(=O)O)C(=O)N[C@@H](CCC(N)=O)C(=O)N[C@@H](Cc1ccc(O)cc1)C(=O)N[C@H](C(=O)N1CCC[C@H]1C(=O)N[C@@H](CCC(N)=O)C(=O)N[C@@H](CO)C(=O)N[C@@H](CC(C)C)C(=O)N[C@@H](C)C(=O)N[C@H](C(=O)N[C@@H](CC(C)C)C(=O)N[C@@H](CCC(=O)O)C(=O)N[C@@H](CO)C(=O)N[C@H](C(=O)N[C@@H](Cc1ccccc1)C(=O)N[C@@H](CCC(N)=O)C(=O)N[C@@H](CCC(=O)O)C(=O)N[C@@H](CC(C)C)C(=O)NCC(=O)N[C@@H](CCCCN)C(=O)N[C@@H](CC(C)C)C(=O)N[C@H](C(=O)NCC(=O)N1CCC[C@H]1C(=O)N[C@@H](CC(N)=O)C(=O)N[C@@H](CO)C(=O)N[C@@H](CCC(N)=O)C(=O)O)[C@@H](C)O)C(C)C)[C@@H](C)O)[C@@H](C)O)C(C)C,.,14.8%,.,.,.,.
CN1C(=O)C(O)(CC(=O)c2cccnc2)c2ccccc21 (configuration not stated),-10.2%,5.4%[56.1 µM],16.4,1.7%,10.3µM*,11.6µM*
SMILES,TGFb SMAD3 inh,TDP1 block,IL-1B inflam inh,HepG2 viability,TDP1 cell noCPT,DT40 TDP1 CPT
NC(=O)c1cc(-c2csc(-c3cccnc3)n2)ccc1O,-2.3%,6.3%,?,5.2%,13µM*,-23.3%
CCC(C(N)=O)N1C(=O)C2C3CCC(C3)C2C1=O (configuration not stated),7.5%,.,24.0,-3.3%,-0.4%,0.2%
Cc1ccc(Cn2c(C)c(CNCc3ccc(OC(C)C)cc3)c(C(=O)O)c2C)cc1,4.1%,7.6%,.,-5.7%,?,?
c1ccc(COc2ccc(-c3cc4nc(NCc5ccc6c(c5)OCO6)ccn4n3)cc2)cc1,-4.4%,.,44.9,-7.1%,7.31µM*,18.4µM*
Cc1cc(C)c(NC(=O)Cn2c(=O)n(Cc3ccc4c(c3)OCO4)c(=O)c3ccccc32)c(C)c1,0.5%,0.9%,.,-1.6%,?,-26.7%
Nc1nc(SCC(=O)Nc2ccccc2)nc2nc3c(cc12)CCCC3,?,4.5%,-51.9*,-12.0%,13µM*,-22.4%
COc1ccc2c3c(ccc2c1)C(=O)/C(=C/O)CC3,?,.,54.4,-2.0%,16.4µM*,?
CCCCS(=O)(=O)c1oc(-c2ccc(F)cc2)nc1S(=O)(=O)c1ccc(C)cc1,4.47µM*,6.1%,.,3.55µM*,0.581µM*,1.03µM*
COc1ccc2c(CNCCc3cccs3)c(C(=O)O)n(Cc3cccc(F)c3)c2c1,?,5.6%,.,-16.8%,?,?
O=C(C1CCC(Cn2c(=S)[nH]c3ccccc3c2=O)CC1)N1CCN(c2ccccc2)CC1 (configuration not stated),-7.8%,.,9.3,-41.1%,?,?
Cc1ccc(-c2nc3cccc(C)n3c2Nc2ccc(F)cc2)o1,.,7.7%,.,.,10µM*,?
COc1ccc(-c2cn3cccnc3n2)cc1NC(=O)Nc1ccc(Cl)cc1,-28.3%,3.3%,.,-33.7%,16.4µM*,?
Cc1c(C(=O)NCCC2=CCCCC2)sc2ncnc(N3CCCCC3C)c12 (configuration not stated),?,0.9%,-80.4*,-26.1%,-18.6%,?
